Values without a mark were called inactive. This is one part of the list. Active and inactive are the calls of the source. Unless noted, no stated cut-off is given here; in the data, active means inhibition above about 33%; inactive means the rest.
Assays:
[1] = target: Nuclear receptor coactivator 3 (Homo sapiens) (UniProt Q9Y6Q9); assay: SRC3 coactivator transcriptional activity inhibitors, confirmation, cell-based, luminescence, quadruplicate (AID 588792;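 active means mean inhibition over 43.08%, the solvent-only control mean plus 3 SD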;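 further: 0% = DMSO treated cells and 100% = gossypol at 36 µM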); settings: HEK293 GAL4-SRC3 luciferase reporter, at 3.6 µM, stronger effect = higher value
[2] = tested on: transactivating tegument protein VP16 (Human herpesvirus 1), Gal4-VP16 luciferase reporter; assay: VP16 transactivation inhibitors, counter-screen for SRC3 inhibitor project, cell-based, luminescence, high throughput (AID 588794; in the data active means inhibition above about 30%); settings: mammalian cells, VP16-driven luciferase reporter luminescence; at 3.6 µM; stronger effect = higher value
[3] = target: Nuclear receptor coactivator 1 (Homo sapiens) (UniProt Q15788); assay: SRC1 coactivator transcriptional activity inhibitors, confirmation, cell-based, luminescence, quadruplicate (AID 588820;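 active means mean inhibition above 46.68%, the untreated control wells mean plus 3 SD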;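 further: 0% = DMSO wells and 100% = gossypol 36 µM treated wells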); settings: HEK293 GAL4-SRC1 luciferase reporter, at 3.6 µM, stronger effect = higher value
[4] = VP16 transactivation inhibitors, counter-screen for SRC1 inhibitor project, cell-based, luminescence, high throughput (AID 588824; in the data active means inhibition above about 25%); settings: cell-based VP16 transactivation luciferase luminescence; at 3.6 µM; stronger effect = higher value
[5] = StAR promoter reporter inhibitors, counter-screen for LRH-1 inverse agonist project, cell-based, luminescence, high throughput (AID 651611; in the data active means inhibition above about 28%); settings: StAR promoter luciferase reporter counterscreen, at 3.6 µM, stronger effect = higher value
[6] = target: Nuclear receptor subfamily 5 group A member 2 (Homo sapiens) (UniProt O00482); assay: LRH-1 (NR5A2) inverse agonists, retest, confirmation, cell-based, luminescence (AID 651613; in the data active means inhibition above about 42%;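 further: HEK293T cells co-transfected with LRH-1 and StAR promoter luciferase reporter; 0% = vehicle wells and 100% = parental cells lacking receptor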); settings: cell-based LRH-1 luciferase reporter, inverse agonism; at 3.6 µM; stronger effect = higher value
[7] = target: Steroidogenic factor 1 (Homo sapiens) (UniProt Q13285); assay: SF1 (NR5A1) inverse agonists, counter-screen for LRH-1 inverse agonist project, cell-based, luminescence, high throughput (AID 651614; in the data active means inhibition above about 44%;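 further: cells cotransfected with StAR promoter reporter and SF1 expression vector; 0% = vehicle on cells with receptor and 100% = vehicle on cells lacking receptor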); settings: cell-based SF1 luciferase reporter, at 3.6 µM, stronger effect = higher value
[8] = VP16 transactivation reporter inhibitors, counter-screen for LRH-1 inverse agonist project, cell-based, luminescence, high throughput (AID 651615); settings: Gal4-VP16 luciferase reporter cells, at 3.6 µM, stronger effect = higher value
[9] = growth loss of phage-infected RecBCD+ E. coli, confirmation, RecBCD inhibitor project, absorbance, E. coli V66, T4 gene 2 phage (AID 651982;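 active means mean inhibition over triplicates exceeding the hit threshold derived in the original primary screen, cut at about 11% in these data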); settings: E. coli V66 + T4 2- phage, growth OD; at 11.9 µM; stronger effect = higher value
[10] = E. coli viability inhibition, counter-screen for RecBCD inhibitor project, absorbance, high throughput (AID 651983; in the data active means inhibition above about 20%;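 further: E. coli strain V66 grown with compound alone and no phage infection; 0% = bacteria with DMSO vehicle only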); settings: absorbance (OD) growth, at 11.9 µM, stronger effect = higher value
[11] = growth loss of phage-infected AddAB-carrying E. coli, confirmation, counter-screen for RecBCD inhibitor project, absorbance, E. coli V3065, T4 phage (AID 651984;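 active means mean inhibition above the solvent-only control wells' mean plus 3 SD, cut at about 22% in these data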;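 further: higher means less bacterial growth from phage killing when AddAB is blocked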); settings: E. coli expressing H. pylori AddAB + T4 phage, OD growth; at 11.9 µM; stronger effect = higher value; gene 2 mutant T4, recBCD-deleted host
[12] = tested on: transactivating tegument protein VP16 (Human herpesvirus 1); assay: VP16 transactivation reporter inhibitors, counter-screen for SRC2 inhibitor project, cell-based, luminescence, single concentration (AID 652007; in the data active means inhibition above about 36%); settings: cell-based VP16 transactivation luciferase reporter, at 8.9 µM, stronger effect = higher value
[13] = target: Nuclear receptor coactivator 2 (Homo sapiens) (UniProt Q15596); assay: SRC2 coactivator transcriptional activity inhibitors, confirmation, cell-based, luminescence, HEK293, triplicate (AID 652008;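 active means mean inhibition above 46.5%, the solvent-only control mean plus 3 SD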;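 further: 0% = DMSO-treated cells and 100% = Gossypol at 36 µM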); settings: HEK293 GAL4-SRC2 luciferase reporter, at 8.9 µM, stronger effect = higher value

Sequence of Nuclear receptor coactivator 3 (Homo sapiens) (Q9Y6Q9 whole entry, looked up, the tested form may be a part): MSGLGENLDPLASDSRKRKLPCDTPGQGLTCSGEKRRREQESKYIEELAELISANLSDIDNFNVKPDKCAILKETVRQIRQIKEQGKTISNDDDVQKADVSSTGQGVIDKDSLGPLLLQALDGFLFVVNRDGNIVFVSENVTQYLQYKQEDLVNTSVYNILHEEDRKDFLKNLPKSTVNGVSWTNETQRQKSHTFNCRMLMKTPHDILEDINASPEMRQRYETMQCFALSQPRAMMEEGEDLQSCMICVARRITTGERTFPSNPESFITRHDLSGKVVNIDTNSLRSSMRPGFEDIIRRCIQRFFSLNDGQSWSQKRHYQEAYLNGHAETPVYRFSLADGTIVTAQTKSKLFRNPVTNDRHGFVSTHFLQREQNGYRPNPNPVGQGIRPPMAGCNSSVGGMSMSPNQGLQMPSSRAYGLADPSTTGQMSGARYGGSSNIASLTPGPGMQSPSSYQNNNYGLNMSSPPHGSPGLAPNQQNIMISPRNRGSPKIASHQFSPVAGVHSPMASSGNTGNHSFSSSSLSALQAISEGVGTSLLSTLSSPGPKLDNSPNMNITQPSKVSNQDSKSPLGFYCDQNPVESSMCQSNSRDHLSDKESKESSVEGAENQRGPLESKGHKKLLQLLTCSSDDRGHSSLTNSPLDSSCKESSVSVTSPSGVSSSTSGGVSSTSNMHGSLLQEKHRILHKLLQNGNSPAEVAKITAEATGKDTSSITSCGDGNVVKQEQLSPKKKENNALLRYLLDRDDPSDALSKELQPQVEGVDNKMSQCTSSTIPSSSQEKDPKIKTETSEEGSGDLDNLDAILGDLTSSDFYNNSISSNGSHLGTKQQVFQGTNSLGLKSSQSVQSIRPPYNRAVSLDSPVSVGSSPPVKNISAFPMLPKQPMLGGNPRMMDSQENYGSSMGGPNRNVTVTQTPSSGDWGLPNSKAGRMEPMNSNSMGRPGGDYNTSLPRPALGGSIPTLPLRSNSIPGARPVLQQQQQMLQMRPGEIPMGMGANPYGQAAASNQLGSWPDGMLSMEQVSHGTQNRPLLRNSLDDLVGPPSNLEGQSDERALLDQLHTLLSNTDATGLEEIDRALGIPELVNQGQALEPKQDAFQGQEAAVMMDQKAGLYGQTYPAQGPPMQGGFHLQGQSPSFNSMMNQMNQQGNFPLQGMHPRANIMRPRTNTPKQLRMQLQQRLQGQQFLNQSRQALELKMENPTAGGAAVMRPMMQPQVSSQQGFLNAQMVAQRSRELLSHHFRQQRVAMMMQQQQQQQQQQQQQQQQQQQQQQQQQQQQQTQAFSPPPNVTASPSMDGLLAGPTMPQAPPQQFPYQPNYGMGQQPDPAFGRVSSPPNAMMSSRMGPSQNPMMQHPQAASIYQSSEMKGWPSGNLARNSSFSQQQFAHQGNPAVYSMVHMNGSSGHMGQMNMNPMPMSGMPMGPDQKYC
Sequence of Steroidogenic factor 1 (Homo sapiens) (Q13285 whole entry, looked up, the tested form may be a part): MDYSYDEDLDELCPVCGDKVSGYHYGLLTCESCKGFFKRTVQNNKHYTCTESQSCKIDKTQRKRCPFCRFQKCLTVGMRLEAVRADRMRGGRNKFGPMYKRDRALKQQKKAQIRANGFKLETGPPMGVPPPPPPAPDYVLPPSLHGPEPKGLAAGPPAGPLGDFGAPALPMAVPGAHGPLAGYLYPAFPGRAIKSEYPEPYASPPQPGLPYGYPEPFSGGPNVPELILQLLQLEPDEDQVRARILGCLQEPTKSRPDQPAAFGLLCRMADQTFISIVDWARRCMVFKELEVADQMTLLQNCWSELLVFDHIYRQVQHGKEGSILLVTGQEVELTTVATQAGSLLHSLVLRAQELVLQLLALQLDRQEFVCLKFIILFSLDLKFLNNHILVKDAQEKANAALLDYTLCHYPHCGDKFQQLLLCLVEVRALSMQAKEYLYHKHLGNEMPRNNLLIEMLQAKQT
Sequence of Nuclear receptor subfamily 5 group A member 2 (Homo sapiens) (O00482 whole entry, looked up): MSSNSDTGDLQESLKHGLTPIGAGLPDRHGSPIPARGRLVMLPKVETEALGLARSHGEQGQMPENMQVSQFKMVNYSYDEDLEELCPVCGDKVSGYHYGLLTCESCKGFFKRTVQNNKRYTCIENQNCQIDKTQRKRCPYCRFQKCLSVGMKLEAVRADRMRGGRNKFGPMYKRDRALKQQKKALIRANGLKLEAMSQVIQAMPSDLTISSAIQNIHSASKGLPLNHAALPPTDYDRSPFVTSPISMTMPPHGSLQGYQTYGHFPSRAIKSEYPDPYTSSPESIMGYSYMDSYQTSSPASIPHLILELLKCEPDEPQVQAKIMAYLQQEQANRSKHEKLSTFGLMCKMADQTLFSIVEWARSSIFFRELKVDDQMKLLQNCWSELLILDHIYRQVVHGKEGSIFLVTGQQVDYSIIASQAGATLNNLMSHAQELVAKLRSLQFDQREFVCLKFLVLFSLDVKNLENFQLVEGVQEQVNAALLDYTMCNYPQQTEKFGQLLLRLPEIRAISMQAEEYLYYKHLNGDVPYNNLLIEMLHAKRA
Sequence of Nuclear receptor coactivator 1 (Homo sapiens) (Q15788 whole entry, looked up, the tested form may be a part): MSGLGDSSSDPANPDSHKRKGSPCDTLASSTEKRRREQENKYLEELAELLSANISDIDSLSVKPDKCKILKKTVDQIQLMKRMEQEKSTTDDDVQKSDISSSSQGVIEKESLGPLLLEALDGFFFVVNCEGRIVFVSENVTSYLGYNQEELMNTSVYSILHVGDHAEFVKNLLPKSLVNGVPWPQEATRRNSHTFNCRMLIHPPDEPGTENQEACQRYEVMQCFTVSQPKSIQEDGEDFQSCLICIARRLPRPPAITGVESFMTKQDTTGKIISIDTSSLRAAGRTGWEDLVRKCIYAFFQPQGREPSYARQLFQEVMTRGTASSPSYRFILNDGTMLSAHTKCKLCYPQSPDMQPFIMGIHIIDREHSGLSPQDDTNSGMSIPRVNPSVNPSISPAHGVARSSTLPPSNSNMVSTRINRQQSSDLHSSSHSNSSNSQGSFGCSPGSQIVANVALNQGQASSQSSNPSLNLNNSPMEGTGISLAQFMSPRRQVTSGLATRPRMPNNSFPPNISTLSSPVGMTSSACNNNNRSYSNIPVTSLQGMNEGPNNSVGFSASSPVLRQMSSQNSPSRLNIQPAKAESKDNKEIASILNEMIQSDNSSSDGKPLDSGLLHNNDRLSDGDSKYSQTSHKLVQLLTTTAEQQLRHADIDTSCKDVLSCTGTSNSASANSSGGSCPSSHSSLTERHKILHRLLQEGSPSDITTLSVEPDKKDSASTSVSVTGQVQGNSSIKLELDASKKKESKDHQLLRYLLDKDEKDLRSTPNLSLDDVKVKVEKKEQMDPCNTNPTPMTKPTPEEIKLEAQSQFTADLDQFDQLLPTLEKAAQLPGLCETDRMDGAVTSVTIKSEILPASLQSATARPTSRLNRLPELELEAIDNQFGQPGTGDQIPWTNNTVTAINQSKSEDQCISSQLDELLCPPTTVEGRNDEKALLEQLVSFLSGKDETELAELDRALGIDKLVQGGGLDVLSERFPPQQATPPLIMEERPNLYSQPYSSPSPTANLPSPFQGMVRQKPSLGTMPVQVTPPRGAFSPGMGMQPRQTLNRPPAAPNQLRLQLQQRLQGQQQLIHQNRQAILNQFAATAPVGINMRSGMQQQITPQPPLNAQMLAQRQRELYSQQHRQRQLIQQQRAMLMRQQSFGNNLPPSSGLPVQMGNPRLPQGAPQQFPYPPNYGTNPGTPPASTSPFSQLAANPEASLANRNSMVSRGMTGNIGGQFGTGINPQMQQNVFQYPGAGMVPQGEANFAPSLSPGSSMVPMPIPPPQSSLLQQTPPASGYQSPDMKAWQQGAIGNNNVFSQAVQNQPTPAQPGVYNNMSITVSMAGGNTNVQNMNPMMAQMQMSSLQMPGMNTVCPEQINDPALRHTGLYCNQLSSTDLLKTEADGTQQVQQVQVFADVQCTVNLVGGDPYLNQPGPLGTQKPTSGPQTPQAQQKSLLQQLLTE

With NC1=C(Br)C(=O)c2ncccc2C1=O the inhibition [1] was 72.1% (active), the inhibition [2] was 60.8% (active) and the inhibition [3] was 49.1% (active). The inhibition [4] was 54.8% (active), the inhibition [5] was 70.9% (active) and the inhibition [6] was 92.9% (active). The inhibition [7] was 84.3% (active) and the inhibition [8] was 79.3% (active).

For Oc1cccc2cc(Nc3ccccc3)cnc12, the inhibition [1] was 60.4% (active), the inhibition [2] was 63.3% (active) and the inhibition [3] was 25.3%. For the same compound, the inhibition [4] was 70.1% (active), the inhibition [5] was 65.5% (active) and the inhibition [6] was 99.5% (active). For the same compound, the inhibition [7] was 84.8% (active) and the inhibition [8] was 88% (active).

With CCOc1ccccc1O[C@H](c1ccccc1)[C@H]1CNCCO1 the inhibition [1] was 3.48%, the inhibition [2] was -0.26% and the inhibition [3] was -8.72%. For the same compound, the inhibition [4] was 1.35%, the inhibition [5] was 12.6% and the inhibition [6] was 8.61%. For the same compound, the inhibition [7] was 13.7% and the inhibition [8] was 11.6%.

For Cc1cc(C(C)(C)C)cc(C)c1C[n+]1ccc2ccccc2c1, the inhibition [1] was 41.4%, the inhibition [2] was 59.3% (active) and the inhibition [3] was 11.7%. For the same compound, the inhibition [4] was 53.3% (active), the inhibition [5] was 30.7% (active) and the inhibition [6] was 99.2% (active). For the same compound, the inhibition [7] was 69.1% (active) and the inhibition [8] was 72.7% (active).

In the case of CCN1/C(=C/c2ccc3cc(C)ccc3[n+]2CC)Sc2ccccc21, the inhibition [1] is reported as 57% (active), the inhibition [2] is reported as 78.5% (active) and the inhibition [3] is reported as 45%. The inhibition [4] was 80.2% (active), the inhibition [5] was 72.2% (active) and the inhibition [6] was 105% (active). For the same compound, the inhibition [7] was 92.3% (active) and the inhibition [8] was 82.7% (active).

For CC(=NNC(=S)N1CCN(C2CCCCCC2)CC1)c1ccccn1, the inhibition [1] was 50% (active), the inhibition [2] was 83.7% (active) and the inhibition [3] was 66.2% (active). The inhibition [4] was 71% (active), the inhibition [5] was 81.8% (active) and the inhibition [6] was 98.5% (active). The inhibition [7] was 85.4% (active) and the inhibition [8] was 65.2% (active).

For CC(=NNC(=S)Nc1ccc(C)cc1)c1ccccn1, the inhibition [1] was 59% (active), the inhibition [2] was 69.9% (active) and the inhibition [3] was 46.8% (active). For the same compound, the inhibition [4] was 66% (active), the inhibition [5] was 66.1% (active) and the inhibition [6] was 68.7% (active). For the same compound, the inhibition [7] was 85.4% (active) and the inhibition [8] was 52.6% (active).

For Cc1ccc(-n2c(-c3ccc(Br)cc3)c[n+]3c2CCc2ccc4cccnc4c2-3)cc1, the inhibition [1] was 89.4% (active), the inhibition [2] was 86.1% (active) and the inhibition [3] was 74.8% (active). For the same compound, the inhibition [4] was 87.5% (active), the inhibition [5] was 83.8% (active) and the inhibition [6] was 111% (active). For the same compound, the inhibition [7] was 95.8% (active) and the inhibition [8] was 96.3% (active).

For O=C(NN=Cc1ccccc1O)NN=Cc1ccccc1O, the inhibition [1] was 48.5% (active), the inhibition [2] was 80% (active) and the inhibition [3] was 24.6%. For the same compound, the inhibition [4] was 77.1% (active), the inhibition [5] was 69.9% (active) and the inhibition [6] was 97.3% (active). The inhibition [7] was 86.7% (active), the inhibition [8] was 81.8% (active) and the inhibition [9] was 1.25%. It also gave an inhibition [10] of 2.69% and an inhibition [11] of 6.88%.

In the case of CCN1CCS/C1=C\C=C\C1=[N+](CC)CCS1, the inhibition [1] is reported as 22.6%, the inhibition [2] is reported as 44.8% (active) and the inhibition [3] is reported as 4.06%. The inhibition [4] was 50.1% (active), the inhibition [5] was 32.9% (active) and the inhibition [6] was 77% (active). The inhibition [7] was 79% (active) and the inhibition [8] was 69.2% (active).

In the case of Cc1cc(C)cc(NS(=O)(=O)c2ccc3c(c2)c(=O)n(C)c(=O)n3C)c1, the inhibition [1] is reported as 55.2% (active), the inhibition [2] is reported as 36.5% (active) and the inhibition [3] is reported as 57.1% (active). The inhibition [4] was 38% (active), the inhibition [5] was 36.2% (active) and the inhibition [6] was 54.4% (active). For the same compound, the inhibition [7] was 41.3% and the inhibition [8] was 56.9% (active).

In the case of O=[N+]([O-])c1ccc(Sc2cccc[n+]2[O-])c2nonc12, the inhibition [1] is reported as 98.7% (active), the inhibition [2] is reported as 95.4% (active) and the inhibition [3] is reported as 91.7% (active). For the same compound, the inhibition [4] was 93.3% (active), the inhibition [5] was 98.1% (active) and the inhibition [6] was 111% (active). The inhibition [7] was 99.2% (active) and the inhibition [8] was 98.9% (active).

For COC(=O)Cc1ccc(NC(=O)c2ccc(C(C)(C)C)cc2)cc1, the inhibition [1] was 55.9% (active), the inhibition [2] was 40.7% (active) and the inhibition [3] was 43.4%. The inhibition [4] was 44.8% (active), the inhibition [5] was 54.3% (active) and the inhibition [6] was 76.9% (active). The inhibition [7] was 67.3% (active), the inhibition [8] was 50.8% (active) and the inhibition [12] was 21.1%. For the same compound, the inhibition [13] was 92.9% (active).

In the case of O=C(CCCN1C(=O)S/C(=C\c2ccccc2)C1=O)NNC(=O)c1ccccc1O, the inhibition [1] is reported as 66% (active), the inhibition [2] is reported as 58.7% (active) and the inhibition [3] is reported as 54.6% (active). The inhibition [4] was 53.3% (active), the inhibition [5] was 54.9% (active) and the inhibition [6] was 64% (active). The inhibition [7] was 53.8% (active), the inhibition [8] was 63.8% (active) and the inhibition [12] was 89.2% (active). For the same compound, the inhibition [13] was 92.8% (active).

In the case of COc1cccc(-c2nnc3n2N=C(C(C)(C)C)CS3)c1, the inhibition [1] is reported as 89.1% (active), the inhibition [2] is reported as 64.5% (active) and the inhibition [3] is reported as 72.3% (active). For the same compound, the inhibition [4] was 71.4% (active), the inhibition [5] was 56.7% (active) and the inhibition [6] was 64.9% (active). The inhibition [7] was 60.9% (active), the inhibition [8] was 75.4% (active) and the inhibition [12] was 26.6%. The inhibition [13] was 73.7% (active).

With Cc1cc(C(=O)CN2C(=O)c3ccccc3S2(=O)=O)c(C)n1CC1CCCO1 (centres undefined) the inhibition [1] was 82.9% (active), the inhibition [2] was 62.8% (active) and the inhibition [3] was 77.7% (active). For the same compound, the inhibition [4] was 60% (active), the inhibition [5] was 78.1% (active) and the inhibition [6] was 81% (active). The inhibition [7] was 80.4% (active), the inhibition [8] was 68.2% (active) and the inhibition [12] was 63.7% (active). The inhibition [13] was 93.7% (active).

— PubChem BioAssay
